# Experimental data from the supplement of paper PMC9135407.
# Several values for one entry are separate records, joined by “and”; a condition that tells them apart may be missing. Equal values may be shown once. Where a name gives a salt, the structure may show the parent alone. Hit rate of the full screen: of about 5,800 compounds, about 620 (11%) showed activity. Shown is part of a subset that was picked to be rich in actives. Values without a mark were called inactive.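 Rule for the calls: active = score above a cut-off or among the top three wells of a plate; in these data no inactive exceeds 0.85.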
# System: primary human hepatic stellate cells (donor 1)
# Assay: scaled lipid accumulation score (0 = DMSO-like, 1 = nortriptyline-like); higher = stronger HSC inactivation (lipid re-accumulation), active = hit call of the paper
# Settings: 48 h
# [1] = library stock concentration: 3.33 mM
# [2] = library stock concentration: 10 mM
# [3] = library stock concentration: 80 uM
# [4] = library stock concentration: 400 uM
# [5] = library stock concentration: 2 mM
# [6] = library stock concentration: 1 mM
# [7] = library stock concentration: 6.2 mM
# [8] = library stock concentration: 5.1 mM
# [9] = library stock concentration: 13.5 mM
compound,measurement,setting,value
Cc1ccc(C(=O)Nc2cccc(C(F)(F)F)c2)cc1Nc1nc(-c2cccnc2)nc2c1cnn2C [listing 1 of 2 here],scaled lipid accumulation score,[1],0.942 (active)
same,scaled lipid accumulation score,[2],0.959 (active)
Cc1ccc(C(=O)Nc2cccc(C(F)(F)F)c2)cc1Nc1cncc(C(N)=O)c1,scaled lipid accumulation score,[3],≤ 0
same,scaled lipid accumulation score,[4],0.035
same,scaled lipid accumulation score,[5],≤ 0
same,scaled lipid accumulation score,[2],0.142
Cc1ccc(C(=O)Nc2cccc(C(F)(F)F)c2)cc1Nc1nc(-c2cccnc2)nc2c1cnn2C [listing 2 of 2 here],scaled lipid accumulation score,[3],≤ -0.016
same,scaled lipid accumulation score,[4],≤ -0.016
same,scaled lipid accumulation score,[5],≤ -0.016
same,scaled lipid accumulation score,[2],0.726
"Nc1ncnc2c1ncn2[C@@H]1O[C@H](COP(=O)(O)CP(=O)(O)OP(=O)(O)O)[C@H](O)C1O (stereo partly drawn) [alpha,beta-Methylene adenosine 5'-triphosphate dilithium]",scaled lipid accumulation score,[2],0.242
CCCCC/C=C\C/C=C\C/C=C\C/C=C\CCCC(=O)S[C@H](COCCCCCCCCCCCCCCCC)COP(=O)([O-])OCC[N+](C)(C)C [Arachidonoyl thio-PC],scaled lipid accumulation score,[6],≤ 0
CC(C=CC(=O)NO)=CC(C)C(=O)c1ccc(N(C)C)cc1 (configuration not stated) [Trichostatin A (TSA)],scaled lipid accumulation score,[1],0.515
same,scaled lipid accumulation score,[2],0.663
CC(/C=C/C(=O)NO)=C\[C@@H](C)C(=O)c1ccc(N(C)C)cc1 [Trichostatin A],scaled lipid accumulation score,[6],0.793 (active)
CC(/C=C/C(=O)NO)=C\[C@@H](C)C(=O)c1ccc(N(C)C)cc1 [Trichostatin-A],scaled lipid accumulation score,library stock concentration: 16.5 mM,0.589
CCCSc1nc(N[C@@H]2C[C@H]2c2ccc(F)c(F)c2)c2nnn([C@@H]3C[C@H](OCCO)[C@@H](O)[C@H]3O)c2n1 [Ticagrelor],scaled lipid accumulation score,[1],≤ 0
same,scaled lipid accumulation score,[2],0.193
CSc1nc(N)c2ncn([C@@H]3O[C@H](COP(=O)(O)OP(=O)(O)O)[C@H](O)C3O)c2n1 (some centres not stated),scaled lipid accumulation score,[2],0.082
CO/N=C1\C[C@]2(C[C@@H]3C[C@@H](C/C=C(\C)C[C@@H](C)/C=C/C=C4\CO[C@@H]5[C@H](O)C(C)=C[C@@H](C(=O)O3)[C@]45O)O2)O[C@H](/C(C)=C/C(C)C)[C@H]1C,scaled lipid accumulation score,[2],≤ 0
"OC[C@H]1O[C@@H](n2cnc3c(N[C@H]4CCC[C@@H]4O)ncnc32)[C@@H](O)C1O (stereo partly drawn) [Adenosine, N-(2-hydroxycyclopentyl)-, (1S-trans)- [CAS]]",scaled lipid accumulation score,[2],≤ 0
Br.CN(C)CCCC1(c2ccc(F)cc2)OCc2cc(C#N)ccc21 (configuration not stated) [Citalopram hydrobromide],scaled lipid accumulation score,[2],0.952 (active)
CN(C)CCC[C@@]1(c2ccc(F)cc2)OCc2cc(C#N)ccc21 [Escitalopram],scaled lipid accumulation score,[7],0.197
CN(C)CCCC1(c2ccc(F)cc2)OCc2cc(C#N)ccc21 (configuration not stated) [Citalopram hydrobromide],scaled lipid accumulation score,[2],0.259 and 0.597
CN(C)CCCC1(c2ccc(F)cc2)OCc2cc(C#N)ccc21 (configuration not stated) [Citalopram Hydrobromide],scaled lipid accumulation score,,≤ 0
CN(C)CCCC1(c2ccc(F)cc2)OCc2cc(C#N)ccc21 (configuration not stated) [Citalopram],scaled lipid accumulation score,[7],0.446 and 0.566
same,scaled lipid accumulation score,[2],0.51
CN(C)CCC[C@@]1(c2ccc(F)cc2)OCc2cc(C#N)ccc21 [Escitalopram Oxalate],scaled lipid accumulation score,[1],≤ 0
same,scaled lipid accumulation score,[2],0.644
CN(C)CCC[C@@]1(c2ccc(F)cc2)OCc2cc(C#N)ccc21,scaled lipid accumulation score,[2],0.614
"CCCCCCCCC#CCC#CCC#CCCCC(=O)O [5,8,11-Eicosatriynoic Acid]",scaled lipid accumulation score,[6],0.059
"CCCCCCCCC#CCC#CCC#CCCCC(=O)O [5,8,11-Eicosatriynoic acid]",scaled lipid accumulation score,[6],≤ -0.021
CCCCCCCCCCCCCCCC(=O)N[C@@H](COP(=O)(O)O)C(=O)O,scaled lipid accumulation score,[6],≤ -0.021
O=C(CCc1ccncc1)NNC(=O)N1Cc2ccccc2Oc2ccc(Cl)cc21,scaled lipid accumulation score,[2],0.105
CN(C)CCC(c1ccc(Cl)cc1)c1ccccn1 (configuration not stated) [Chlorpheniramine Maleate],scaled lipid accumulation score,[1],0.106
same,scaled lipid accumulation score,[2],≤ 0
CN(C)CC[C@@H](c1ccc(Cl)cc1)c1ccccn1 [Dexchlorpheniramine maleate],scaled lipid accumulation score,[8],≤ 0
CN(C)CCC(c1ccc(Cl)cc1)c1ccccn1 (configuration not stated) [Chlorpheniramine],scaled lipid accumulation score,[2],≤ 0
CN(C)CCC(c1ccc(Cl)cc1)c1ccccn1 (configuration not stated) [Chlorpheniramine maleate],scaled lipid accumulation score,,0.469
same,scaled lipid accumulation score,library stock concentration: 7.3 mM,0.251
CN(C)CCC(c1ccc(Br)cc1)c1ccccn1 (configuration not stated) [Brompheniramine hydrogen maleate],scaled lipid accumulation score,[1],0.182
same,scaled lipid accumulation score,[2],0.583
CN(C)CC[C@@H](c1ccc(Cl)cc1)c1ccccn1,scaled lipid accumulation score,[2],0.377
CN(C)CC[C@@H](c1ccc(Cl)cc1)c1ccccn1 [Chlorpheniramine (s) maleate],scaled lipid accumulation score,[8],0.181
same,scaled lipid accumulation score,[2],0.005
CN(C)CCC(c1ccc(Cl)cc1)c1ccccn1.O=C(O)/C=C\C(=O)O (configuration not stated),scaled lipid accumulation score,[2],0.891 (active)
"CN(C)CCC(c1ccc(Br)cc1)c1ccccn1 (single isomer, unassigned; (+)) [(+)-Brompheniramine maleate]",scaled lipid accumulation score,[2],0.351
CN(C)CCC(c1ccc(Br)cc1)c1ccccn1 (configuration not stated) [Brompheniramine maleate],scaled lipid accumulation score,,0.343
same,scaled lipid accumulation score,[2],0.275
CN(C)CCC(c1ccc(Br)cc1)c1ccccn1.O=C(O)/C=C\C(=O)O (configuration not stated),scaled lipid accumulation score,[2],0.9 (active)
CCOc1nc2cccc(C(=O)OC(C)OC(=O)OC3CCCCC3)c2n1Cc1ccc(-c2ccccc2-c2nn[nH]n2)cc1 (configuration not stated) [Candesartan cilextil],scaled lipid accumulation score,[2],≤ -0.027
CCOc1nc2cccc(C(=O)OC(C)OC(=O)OC3CCCCC3)c2n1Cc1ccc(-c2ccccc2-c2nn[nH]n2)cc1 (configuration not stated) [Candesartan Cilexetil],scaled lipid accumulation score,[1],≤ 0
same,scaled lipid accumulation score,[2],≤ 0
C/C=C/c1ccc(OC)cc1 [Anethole],scaled lipid accumulation score,[2],0.104
same,scaled lipid accumulation score,[9],≤ 0
"C/C=C/c1ccc(OC)cc1 [Anethole, trans-]",scaled lipid accumulation score,[9],≤ -0.006
CCCCC/C=C\C\C=C/C=C/C=C/[C@@H](SC[C@H](N)C(=O)O)[C@@H](O)CCCC(=O)O [Leukotriene E4],scaled lipid accumulation score,library stock concentration: 100 uM,0.015
